According to ChEMBL document CHEMBL3988442, “University of Dundee, Small-Polar-MMV Screening Library” (2021):

These compounds were tested against AMP-activated protein kinase, AMPK (Homo sapiens) (UniProt P54646+O43741+P54619+Q9UGJ0+Q9Y478+Q13131+Q9UGI9) (assay: AMP-dependent Kinase enzyme assay. An in vitro enzyme assay that detects ADP turnover that is directly proportional to AMPK activity. This uses naive AMPK that is activated during the assay with MK-8722). Settings: 30 µM.
Format: functional
Design: scale not given: direction of the effect not stated beside the values

| SMILES | Percent Effect |
| --- | --- |
| Cc1ccc(C(=O)NCCN2CCOCC2)cc1N(C)S(C)(=O)=O | 4.72% |
| Cc1nc(CN2CCCC2Cn2ccnc2C(C)C)nc2ccccc12 (stereo not given) | -10.6% |
| CN(C)CC1(O)CCCN(C(=O)Cn2nc3ccccc3n2)CC1 (stereo not given) | -12.7% |
| O=C(CCOc1ccccc1F)N1CCOCC1 | -12.5% |
| O=C(NCCC1CN(C2CCCC2)CCO1)c1c[nH]c(=O)[nH]c1=O (stereo not given) | 5.79% |
| O=S(=O)(NC1CCN(CC(F)(F)F)C1)c1cc(F)cc(F)c1 (stereo not given) | 4.84% |
| CCCSCC(=O)N1CCCC(CO)(CCC)C1 (stereo not given) | 7% |
| CCOC(=O)NC1CCCN(c2cncc(Br)c2)C1 (stereo not given) | 15.7% |
| Cc1noc(C)c1CNC(=O)NCCC(=O)N1CCCc2ccccc21 | -2.4% |
| O=C(c1ccccc1)C1CCN(C(=O)CC2COCCN2)CC1 (stereo not given) | 1.36% |
| CCN(Cc1ccc2c(c1)OCO2)c1ncc(S(N)(=O)=O)s1 | 1.52% |
| Cc1cnn(CCCNC(=O)NCCS(=O)(=O)Nc2ccccc2)c1 | 13.3% |
| Cn1ccc(C(=O)N2CCCC2c2cc[nH]n2)n1 (stereo not given) | 4.63% |
| CCc1nc(N)nc(NCCC(=O)NC2CCCCC2)c1C | 0.541% |
| Cn1cc(NC(=O)N2CCCC2c2ccccn2)ccc1=O (stereo not given) | 40.9% |
| CC(C)c1noc(C(C)N2CCN(Cc3nc4ccccc4[nH]3)CC2)n1 (stereo not given) | -0.358% |
| COc1ccccc1OC1CCN(C(=O)c2cnc(C)s2)CC1 | 3.19% |
| O=C(NCCCc1nnc2ccccn12)c1ccccc1C1CCNC1 (stereo not given) | 1.24% |
| NC(=O)C(NC1CCN(Cc2ccc(F)cc2)CC1)c1ccccc1 (stereo not given) | -4.88% |
| CN(C)C(CNC(=O)c1[nH]nc(C2CC2)c1Br)C1CC1 (stereo not given) | -3.39% |

| SMILES | Percent Effect |
| --- | --- |
| COc1ncc(NCc2ccsc2)cc1C(N)=O | 5.38% |
| CC(C)Cc1cc(C(=O)N2CCC(N3CCCC3)CC2)cc(O)n1 | 1.87% |
| O=C(Nc1cccc(F)c1)NC1CCN(Cc2ccncc2)CC1 | 1.71% |
| CN1CSC[C@H]1C(=O)N1CCC(Cc2ccccc2F)CC1 | 0.306% |
| CCC(=O)Nc1cccc(OCC(=O)N2C[C@H]3CC[C@H]2C3)c1 | -10.8% |
| CCn1cnnc1CCNC(=O)c1ccc(Br)cc1F | -0.992% |
| CNc1nc(C(=O)N2CCCC(COc3ccc(F)cc3)C2)cs1 (stereo not given) | 63.7% |
| Cc1ccsc1C(CNC(=O)c1cc(=O)[nH]c(=O)[nH]1)N(C)C (stereo not given) | 3.78% |
| Cc1ccc(-c2nc(C(=O)N(C)CC(=O)N3CCCC3)cs2)c(C)c1 | 1.55% |
| CCc1ccc(CCC(=O)N2CCC(=O)Nc3cccnc32)cc1 | 0.539% |
| O=C(NCc1csc2ccc(Cl)cc12)c1cc2n(n1)CCNC2 | 10.6% |
| CC(=O)c1cnc(NCCN2CCCC2)nc1C | -8.98% |
| Cc1nc2c(c(N[C@H](C(N)=O)C(C)C)n1)Cc1ccccc1OC2 | -25.7% |
| CNC(=O)c1cn2cc(-c3ccccc3Cl)n(CC=C(C)C)c(=O)c2n1 | 3.23% |
| CCN(CC)c1ncccc1CNCc1ccc(-c2ccn[nH]2)s1 | 1.23% |
| O=C1CN([C@@H]2CC[C@@H](NS(=O)(=O)c3ccccc3F)[C@H]2O)CCN1 | -4.46% |
| Cc1nc(C)c(C(=O)N2CCCc3c(F)ccc(F)c32)o1 | -2.55% |
| CCc1nccn1CC1CCCN1S(=O)(=O)N1CCCOCC1 (stereo not given) | 15.2% |
| FC(F)(F)c1cccc(OC2CCN(Cc3ncc[nH]3)CC2)c1 | 7.66% |
| Cc1ccccc1-n1ccnc1S(=O)(=O)Cc1nsc(N(C)C)n1 | -1.55% |
